From PubChem BioAssay AID1159580 (chemical genetic matrix, 2015)
The whole screen tested about 5,500 compounds, of which about 2,000 (36%) were called active. Another 18% or so got no clear call; they are omitted. Cut-off read from the data, not from the text of the source: active = normalized growth mostly below about 0.91 (no sharp cut-off); inconclusive = no clear call, values can overlap the other calls; inactive = mostly above about 0.92. The list shows a part of the results.

Assay: chemical genetic growth profiling, strain panel (AID 1159580);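 note: tested at 20 µM; growth read once vehicle control cultures reached saturation at 30 °C; 1 = growth at the plate median or of vehicle wells; lower values mean less growth of the strain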
Settings: growth OD

Measured: normalized growth

Nc1nc(/C(=C/CC(=O)O)C(=O)N[C@@H]2C(=O)N3C(C(=O)O)=CCS[C@H]23)cs1
inactive: S. cerevisiae deletion strains, locus YJR075W, strain HOC1, hits give low values 1.01 | S. cerevisiae deletion strains, locus YKL009W, strain mrt4, hits give low values 0.986 | S. cerevisiae deletion strains, locus YKL068W, hits give low values 0.997 | S. cerevisiae deletion strains, locus YKL085W, strain MDH1 (second series), hits give low values 0.987 | S. cerevisiae deletion strains, locus YKL085W, strain MDH1, hits give low values 0.987 | S. cerevisiae deletion strains, locus YKL160W, strain elf1, hits give low values 0.993 | S. cerevisiae deletion strains, locus YKL190W, strain CNB1, hits give low values 1.01 | S. cerevisiae deletion strains, locus YKR001C, strain vps1, hits give low values 0.981 | S. cerevisiae deletion strains, locus YKR026C, strain gcn3, hits give low values 1 | S. cerevisiae deletion strains, locus YKR091W, strain srl3, hits give low values 1.01 | S. cerevisiae deletion strains, locus YLL001W, strain dnm1, hits give low values 1.01 | S. cerevisiae deletion strains, locus YLL026W, hits give low values 1.01 | S. cerevisiae deletion strains, locus YLL041C, strain sdh2, hits give low values 1.01 | S. cerevisiae deletion strains, locus YLR027C, strain aat2, hits give low values 1.01 | S. cerevisiae deletion strains, locus YLR039C, strain RIC1, hits give low values 1.03 | S. cerevisiae deletion strains, locus YLR058C, strain SHM2, hits give low values 0.996 | S. cerevisiae deletion strains, locus YLR102C, strain apc9, hits give low values 0.996 | S. cerevisiae deletion strains, locus YLR113W, strain HOG1, hits give low values 0.998 | S. cerevisiae deletion strains, locus YLR221C, strain rsa3, hits give low values 1.01 | S. cerevisiae deletion strains, locus YLR258W, strain gsy2, hits give low values 0.999 | S. cerevisiae deletion strains, locus YLR262C, strain YPT6 (second series), hits give low values 1.03 | S. cerevisiae deletion strains, locus YLR262C, strain YPT6, hits give low values 1.02 | S. cerevisiae deletion strains, locus YLR268W, strain sec22, hits give low values 0.987 | S. cerevisiae deletion strains, locus YLR320W, strain mms22, hits give low values 1.01 | S. cerevisiae deletion strains, locus YLR330W, strain CHS5, hits give low values 0.99 | S. cerevisiae deletion strains, locus YLR342W, strain FKS1 (second series), hits give low values 1 | S. cerevisiae deletion strains, locus YLR342W, strain FKS1, hits give low values 1.01 | S. cerevisiae deletion strains, locus YLR357W, strain rsc2, hits give low values 1.01 | S. cerevisiae deletion strains, locus YLR370C, strain arc18, hits give low values 1 | S. cerevisiae deletion strains, locus YLR371W, strain rom2, hits give low values 0.995 | S. cerevisiae deletion strains, locus YLR384C, strain iki3, hits give low values 0.997 | S. cerevisiae deletion strains, locus YLR418C, strain cdc73, hits give low values 1 | S. cerevisiae deletion strains, locus YML016C, strain PPZ1, hits give low values 0.984 | S. cerevisiae deletion strains, locus YML032C, strain rad52, hits give low values 0.997 | S. cerevisiae deletion strains, locus YML120C, strain ndi1, hits give low values 1 | S. cerevisiae deletion strains, locus YML124C, strain tub3, hits give low values 0.982 | S. cerevisiae deletion strains, locus YMR058W, strain fet3, hits give low values 0.998 | S. cerevisiae deletion strains, locus YMR078C, strain ctf18, hits give low values 0.991 | S. cerevisiae deletion strains, locus YMR125W, strain sto1, hits give low values 1.01 | S. cerevisiae deletion strains, locus YMR129W, hits give low values 1.01 | S. cerevisiae deletion strains, locus YMR205C, strain PFK2, hits give low values 1.01 | S. cerevisiae deletion strains, locus YMR223W, strain ubp8, hits give low values 1 | S. cerevisiae deletion strains, locus YMR231W, strain pep5, hits give low values 1.01 | S. cerevisiae deletion strains, locus YMR263W, strain SAP30, hits give low values 1.01 | S. cerevisiae deletion strains, locus YMR307W, strain GAS1, hits give low values 0.996 | S. cerevisiae deletion strains, locus YNL067W, strain RPL9B, hits give low values 1.03 | S. cerevisiae deletion strains, locus YNL071W, strain lat1, hits give low values 1 | S. cerevisiae deletion strains, locus YNL128W, strain TEP1, hits give low values 1.01 | S. cerevisiae deletion strains, locus YNL153C, strain GIM3, hits give low values 0.995 | S. cerevisiae deletion strains, locus YNL183C, strain NPR1, hits give low values 0.961 | S. cerevisiae deletion strains, locus YNL209W, strain ssb2, hits give low values 0.994 | S. cerevisiae deletion strains, locus YNL233W, strain BNI4, hits give low values 0.993 | S. cerevisiae deletion strains, locus YNL248C, strain rpa49, hits give low values 1.01 | S. cerevisiae deletion strains, locus YNL250W, strain rad50, hits give low values 0.987 | S. cerevisiae deletion strains, locus YNL271C, strain bni1, hits give low values 0.987 | S. cerevisiae deletion strains, locus YNL298W, strain CLA4, hits give low values 0.984 | S. cerevisiae deletion strains, locus YNL307C, strain MCK1, hits give low values 0.998 | S. cerevisiae deletion strains, locus YNL322C, strain KRE1 (second series), hits give low values 1.01 | S. cerevisiae deletion strains, locus YNL322C, strain KRE1, hits give low values 0.994 | S. cerevisiae deletion strains, locus YNR049C, strain mso1, hits give low values 1 | S. cerevisiae deletion strains, locus YNR052C, strain pop2, hits give low values 0.983 | S. cerevisiae deletion strains, locus YOL006C, strain TOP1, hits give low values 1.02 | S. cerevisiae deletion strains, locus YOL012C, strain htz1 2.11 | S. cerevisiae deletion strains, locus YOL147C, strain pex11, hits give low values 0.997 | S. cerevisiae deletion strains, locus YOR001W, strain rrp6, hits give low values 1.01 | S. cerevisiae deletion strains, locus YOR061W, strain CKA2, hits give low values 0.984 | S. cerevisiae deletion strains, locus YOR069W, strain VPS5, hits give low values 0.993 | S. cerevisiae deletion strains, locus YOR070C, strain gyp1, hits give low values 1 | S. cerevisiae deletion strains, locus YOR080W, strain dia2, hits give low values 1.01 | S. cerevisiae deletion strains, locus YOR083W, strain WHI5, hits give low values 1.01 | S. cerevisiae deletion strains, locus YOR106W, strain vam3, hits give low values 1.02 | S. cerevisiae deletion strains, locus YOR136W, strain idh2, hits give low values 0.983 | S. cerevisiae deletion strains, locus YOR144C, strain elg1, hits give low values 0.988 | S. cerevisiae deletion strains, locus YOR184W, strain ser1, hits give low values 0.999 | S. cerevisiae deletion strains, locus YOR231W, strain MKK1, hits give low values 0.986 | S. cerevisiae deletion strains, locus YOR265W, strain rbl2, hits give low values 1.01 | S. cerevisiae deletion strains, locus YOR270C, strain vph1, hits give low values 1.06 | S. cerevisiae deletion strains, locus YOR290C, strain snf2, hits give low values 0.995 | S. cerevisiae deletion strains, locus YOR316C, strain cot1, hits give low values 0.992 | S. cerevisiae deletion strains, locus YPL051W, strain arl3, hits give low values 1 | S. cerevisiae deletion strains, locus YPL055C, strain LGE1, hits give low values 1.01 | S. cerevisiae deletion strains, locus YPL078C, strain atp4, hits give low values 1 | S. cerevisiae deletion strains, locus YPL106C, strain sse1, hits give low values 1.01 | S. cerevisiae deletion strains, locus YPL240C, strain hsp82, hits give low values 1.01 | S. cerevisiae deletion strains, locus YPL241C, strain CIN2, hits give low values 0.993 | S. cerevisiae deletion strains, locus YPL256C, strain CLN2, hits give low values 0.961 | S. cerevisiae deletion strains, locus YPR119W, strain clb2, hits give low values 0.997 | S. cerevisiae deletion strains, locus YPR141C, strain kar3, hits give low values 0.99 | S. cerevisiae deletion strains, locus YPR163C, strain tif3, hits give low values 0.982 | S. cerevisiae deletion strains, locus YPR167C, strain met16, hits give low values 0.991 | S. cerevisiae deletion strains, strain wtn01, hits give low values 0.985 | S. cerevisiae strains, strain wild type, hits give low values 1.01
